Measles CPE – protection of cells from measles virus; AID 841; Measles virus-infected cells, CPE protection, absorbance; protection (pct of control), % at 4 µM; 1.5% of 140,000 active; in the data active = protection mostly above about 24%, no sharp cut-off; inactive = mostly below about 26%
CYP2C19 inh – human CYP2C19 inhibition. 21% of 96,000 active. inhibition, % at 5 µM. AID 778. CYP2C19 Supersomes, luciferin-H EGE luminescence, 30 min;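 active = CYP2C19 inhibition above a set limit at 5 µM in the primary screen, cut at about 50% in these data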;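 also: plate controls were negative control wells for no effect and 2.5 mM tranylcypromine positive control for full effect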
Target sequence (P33261 whole entry, looked up): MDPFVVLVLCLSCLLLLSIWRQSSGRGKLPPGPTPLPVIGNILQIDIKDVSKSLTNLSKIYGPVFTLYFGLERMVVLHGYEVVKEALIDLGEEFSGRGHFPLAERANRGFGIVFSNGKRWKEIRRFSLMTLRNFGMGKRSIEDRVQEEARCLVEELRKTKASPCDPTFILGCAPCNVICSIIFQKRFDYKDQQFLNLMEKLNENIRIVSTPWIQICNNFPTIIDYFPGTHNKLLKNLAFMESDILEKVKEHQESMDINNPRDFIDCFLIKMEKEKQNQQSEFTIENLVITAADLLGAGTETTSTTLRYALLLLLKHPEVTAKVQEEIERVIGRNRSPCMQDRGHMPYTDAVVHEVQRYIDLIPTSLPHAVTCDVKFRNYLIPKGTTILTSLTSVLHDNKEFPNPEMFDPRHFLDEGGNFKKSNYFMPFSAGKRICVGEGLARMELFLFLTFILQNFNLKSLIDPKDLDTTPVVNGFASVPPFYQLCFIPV
CYP2C9 inhib – inhibitors of human CYP2C9. CYP2C9 Supersomes, luciferin-H conversion, luminescence. 20% of 96,000 active. inhibition, % at 5 µM;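 active = blocking of liver enzyme CYP2C9 beyond about 50% at 5 µM, limit read from the data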
CYP2C19 activ – activators of human cytochrome P450 2C19; P33261; recombinant CYP2C19, luciferin-H EGE luminescence; active compounds read high; 0 = fully inhibited enzyme, 1 = untreated enzyme; activation factor at 5 µM; 96,000 tested, under 10 active; AID 1025;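 active = activation factor of at least 2 at 5 µM in the primary screen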;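 also: 0 = wells with 2.5 mM tranylcypromine and 1 = vehicle-only wells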
CYP2C9 act – CYP2C9 (human) activation; P11712; recombinant CYP2C9, luciferin-H conversion, luminescence; active compounds read high; factor 1 = untreated enzyme, 0 = blocked; activation factor at 5 µM; 1.4% of 96,000 active; AID 1024;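 active = activation factor of 2 or more for CYP2C9 at a 5 µM dose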;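 also: 0 = sulfaphenazole-blocked wells and 1 = vehicle-only wells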
Starred values were filed as active, the others as inactive; x = not tested or not shown. Compounds with a hit are over-represented: about 22% of the library has one in this group of screens.

SMILES	Measles CPE	CYP2C19 inh	CYP2C9 inhib	CYP2C19 activ	CYP2C9 act
Cc1c(NC(=O)OCCSc2nc(N(C)C)nc(N(C)C)n2)sc(=S)n1C	5	14	5	0.9	0.9
Cc1ccc(N(CC(=O)NCc2ccc3c(c2)OCO3)S(C)(=O)=O)cc1	5	55*	45	0.4	0.5
Cc1ccc(CCNC(=O)C23CN(Cc4ccccc4)CC2C(c2cccc([N+](=O)[O-])c2)=NO3)cc1 (stereo not drawn)	3	77*	75*	0.2	0.3
CN(C)c1oc(-c2ccccc2Cl)nc1S(=O)(=O)c1ccccc1	21	79*	-44	0.2	1.4
COc1ccc(CCNC(=O)Cn2nnc(-c3ccc(N(C)C)cc3)n2)cc1OC	21	x	x	x	x
O=C(CCCn1c(=O)c2sccc2n(Cc2ccc(F)cc2)c1=O)NCc1ccco1	6	80*	69*	0.2	0.3
CCc1ccc(OCC2c3cc(OC)c(OC)cc3CCN2C(=S)NCCOC)cc1 (stereo not drawn)	2	x	x	x	x
CCOC(=O)c1cc2occc2n1Cc1ccc(F)cc1	18	0	20	1	0.8
c1csc(-c2nc3nc4ccccc4nc3n2Cc2ccc3c(c2)OCO3)c1	8	90*	96*	0.1	0
COc1cc(OC)cc(OCC(O)Cn2cnc3cc(C)c(C)cc32)c1 (stereo not drawn)	7	85*	57*	0.2	0.4
N#Cc1nc(COc2ccccc2Cl)oc1NCc1cccnc1	16	91*	36	0.1	0.6
COc1ccc(OCCCC(=O)NCCc2ccc(OC)c(OC)c2)cc1	7	x	x	x	x
C=CCn1c(-c2ccc(Cl)cc2)c[nH]c1=S	16	66*	42	0.3	0.6
CCCOc1ccc(S(=O)(=O)NCc2ccc(OC)cc2)cc1	2	58*	23	0.4	0.8
Cc1cc(C)cc(NC(=O)CN2CCN(c3ncccn3)CC2)c1	23	26	24	0.7	0.8
O=C(Cn1nc(Cc2cccnc2)c2ccccc2c1=O)NCc1ccc2c(c1)OCO2	3	56*	89*	0.4	0.1
Cc1[nH]n(-c2ccc([N+](=O)[O-])cc2)c(=O)c1C=NCCc1c(C)[nH]c2ccccc12	33	x	x	x	x
COc1ccccc1-c1cc(C(=O)N2CCc3ccccc3C2)c2ccccc2n1	x	48	64*	0.5	0.4
CCc1ccc(N2CC(C(=O)Nc3cc(C)ccc3F)CC2=O)cc1 (stereo not drawn)	0	86*	91*	0.1	0.1
COC(=O)c1cc(OC)c(OC)cc1NC(=O)c1ccoc1C	2	-5	-5	1.1	1
Cc1ccc(Oc2ccc(NC(=O)c3ccco3)cc2)cc1	13	56*	59*	0.4	0.4
NC(=O)CCc1c[nH]c2ccccc12	9	6	-24	0.9	1.2
O=C(/C=C/c1cc([N+](=O)[O-])ccc1OC(F)F)Nc1cccc(OC(F)F)c1	7	x	x	x	x
Cc1ccc(CN2CCN(CC(=O)NC(C)CCc3ccccc3)C2=O)cc1 (stereo not drawn)	7	58*	67*	0.4	0.3
COC(=O)[C@@]1(Cc2ccc(F)cc2)[C@H]2c3cc(C(=O)N4CCCC4)n(CCc4ccccn4)c3C[C@H]2CN1C(=O)c1ccccc1	17	x	x	x	x
SMILES	Measles CPE	CYP2C19 inh	CYP2C9 inhib	CYP2C19 activ	CYP2C9 act
N#Cc1c(N)nc(N2CCCC2)c(C#N)c1-c1ccc(Cl)cc1	11	-10	-9	1.1	1.1
CN(Cc1ccccc1)S(=O)(=O)c1ccc2[nH]cc(C(=O)NCC3CCCO3)c(=O)c2c1 (stereo not drawn)	6	x	x	x	x
COC(=O)C1CCN(C(=O)CCCOc2ccccc2)CC1	10	87*	13	0.1	0.9
CC(Nc1ccccc1)C(=O)Nc1ccc(F)cc1 (stereo not drawn)	7	35	27	0.7	0.7
CN1CCN(C2=C(Cl)C(=O)N(c3ccc(Cl)c(Cl)c3)C2=O)CC1	12	79*	38	0.2	0.6
COC(=O)c1oc2ccc(Br)cc2c1NC(=O)CCCN1C(=O)c2ccccc2C1=O	11	43	64*	0.6	0.4
CCOC(=O)c1cccc(NS(=O)(=O)c2c(C)[nH]c(=O)[nH]c2=O)c1	9	9	20	0.9	0.8
Cc1cc(N2CCN(c3ccccc3Cl)CC2)n2cc(-c3ccccc3)nc2n1	30*	8	58*	0.9	0.4
COc1ccc(CNC(=O)C(c2cccs2)N(Cc2ccco2)C(=O)Cc2cccs2)cc1 (stereo not drawn)	25	x	x	x	x
O=C(NCc1ccccc1)C1COc2ccccc2O1 (stereo not drawn)	5	x	x	x	x
O=C(COC(=O)CCCN1C(=O)c2ccccc2C1=O)Nc1cc(Cl)cc(Cl)c1	5	x	x	x	x
Cc1ccc(CN2CCN(/N=C/c3cc(Br)cc(Br)c3O)CC2)c(C)c1	5	x	x	x	x
CC(c1nc2ccccc2c(=O)[nH]1)N1CCN(C)CC1 (stereo not drawn)	10	-6	-34	1.1	1.3
CC1=CCC2(CO)COC(c3ccccc3O)C1C2 (stereo not drawn)	18	35	12	0.6	0.9
COc1ccc(N2C(=O)CC(N3CCC(O)(c4ccc(Br)cc4)CC3)C2=O)cc1 (stereo not drawn)	9	-1	5	1	1
CCC(SC1=Nc2ccccc2C2=NC(CC(C)C)C(=O)N12)C(=O)Nc1ccc2c(c1)OCO2 (stereo not drawn)	11	57*	84*	0.4	0.2
O=C(c1ccccc1Cl)N(C(=O)c1ccccc1Cl)c1nccc(-c2cccs2)n1	6	35	77*	0.6	0.2
COc1ccccc1N1CCN(C(=O)COc2ccc(Cl)cc2Br)CC1	31	54*	8	0.5	0.9
CCc1cc2c3c(c1)C(C)CC(C)(C)N3C(=O)C2=O (stereo not drawn)	3	x	x	x	x
O=C(CSc1nc(-c2ccccc2F)nc2nc[nH]c12)Nc1c(Cl)cc(Cl)cc1Cl	8	x	x	x	x
CCOC(=O)C1=C(C)N(CCCC(=O)O)C(=O)NC1c1ccccc1OS(=O)(=O)c1ccc(C)cc1 (stereo not drawn)	19	x	x	x	x
O=C(CCn1cnc2ccccc2c1=O)Nc1nc(-c2ccc(Br)cc2)cs1	11	x	x	x	x
CSc1nsc(SCC(=O)Nc2c(C)n(C)n(-c3ccccc3)c2=O)n1	3	0	4	1	1
O=C(c1cccn2c(=O)c3ccccc3nc12)N1CCN(Cc2ccc3c(c2)OCO3)CC1	-1	24	75*	0.8	0.2
COc1cc(OC)cc(C(=O)N[C@H](C(=O)Nc2ccccc2N2CCOCC2)C(C)C)c1	13	48	42	0.5	0.6
SMILES	Measles CPE	CYP2C19 inh	CYP2C9 inhib	CYP2C19 activ	CYP2C9 act
Cc1cc(F)ccc1NCc1cccnc1	28	50*	-8	0.5	1.1
Cc1ccc(NS(=O)(=O)c2ccc(OCC(=O)N3CCOCC3)cc2)cc1	6	57*	47	0.4	0.5
COC(=O)Nc1ccc(S(=O)(=O)N2CCCC(C(=O)Nc3cccc4c3OCCO4)C2)cc1 (stereo not drawn)	1	64*	83*	0.4	0.2
S=c1[nH]ncn1/N=C/c1ccc(N2CCOCC2)cc1	16	24	4	0.8	1
c1cncc(-c2nc(N3CCCCCC3)c3ccccc3n2)c1	21	39	77*	0.6	0.2
Cc1onc(-c2ccccc2Cl)c1C(=O)Nc1ccc(-n2nncc2-c2ccco2)cc1	19	99*	93*	0	0.1
CCCNS(=O)(=O)c1ccc(OCC(=O)NCCC2=CCCCC2)cc1	7	34	39	0.7	0.6
CC(/C=N/n1c(C2CCCCC2)n[nH]c1=S)=C\c1ccccc1	4	38	61*	0.6	0.4
COc1ccc(-n2nnnc2SCC(=O)c2ccc3c(c2)OCCO3)cc1	6	x	x	x	x
Cc1cccc(Oc2nc(CN3CCOCC3)nc3sc4c(c23)CCCC4)c1	8	x	x	x	x
Cc1ccc(S(=O)(=O)c2nc(C)c3c(n2)CCC3)cc1	14	36	-117	0.6	2.2*

Source: PubChem BioAssay (several laboratories)
